This note sets out measurements from PubChem BioAssay (NCATS).

A number with no mark means an inactive call. Inconclusive results are not listed. Active and inactive are the calls of the source. Unless noted, the call rests on the fitted dose curve; in most records, active means well fitted curve in the direction sought with a large enough effect; inconclusive means small, poorly fitted or top-dose-only effect, or another doubt; inactive means no such curve, though single readings can be large; an effect the other way counts as inactive or inconclusive. Where only a bound is given, the exact number is not on record here.

Test [1] deals with Lysosomal acid glucosylceramidase (Homo sapiens) (UniProt P04062). As to the kind of experiment: Glucocerebrosidase-p2 (AID 348; in the data active means potency below about 10 µM; further: potency means the concentration at half of the fitted maximal effect). The settings on record: purified GBA, blue fluorogenic substrate, 40 min. The essentials: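 Normal human glucocerebrosidase (0.2 nM) with blue fluorogenic substrate (80 uM final) in citrate/phosphate pH 5.9 with 10mM sodium taurocholate, 0.01% tween-20; 40 min RT, NaOH/glycine stop; fluorescence Ex 365/Em 440; AC50 from a titration from 0.6 nM upwards.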

Test [2] in a line: AP1 Signaling Pathway (AID 357; active means well fitted curve in either direction with a large enough effect, not every such curve was filed as active;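 further: ME-180 reporter cells stimulated with EGF at its EC50 level; on the % scale 0 is the no-effect control and ±100 the full control effect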). The settings on record: ME-180 AP-1-bla reporter, EGF-induced, beta-lactamase ratio, 5 h; at 7.69 µM (top of the series) unless noted. The essentials:
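In this screen, ME-180 cells in Opti-MEM with 0.5% dialyzed FBS received EC50 EGF and compound titrations for 5 h. AP-1 reporter beta-lactamase was detected via CCF4 ratio, giving AC50 for positive and negative modulators.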

Test [3] concerns the target Cytochrome P450 1A2 (Homo sapiens) (UniProt P05177). As to the kind of experiment: p450-cyp1a2 (AID 410; calls by dose curve; further: potency means the concentration at half of the fitted maximal effect). The following applies: recombinant CYP1A2, luciferin-ME demethylation, luminescence; series mostly up to 57 µM. The essentials: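 20nM CYP1A2, 100uM Luciferin-ME (=Km), 100mM KPO4; cpd 10 min RT; +NADPH regen, 60 min RT; stop/detect 20 min; luminescence. Normalized to furafylline 57 uM = full inhibition.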

The nature of test [4]: NFAT Signaling Pathway (AID 444; active means well fitted curve in either direction with a large enough effect, not every such curve was filed as active;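 further: carbachol stimulus at about its EC50 of 1 µM final; on the % scale 0 is the no-effect control and ±100 the full control effect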). The following applies: Jurkat NFAT-bla M1, carbachol, beta-lactamase ratio, 5 h; at 7.69 µM (top of the series) unless noted. The essentials: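 Read-out: CCF4 FRET ratio (460 nm/530 nm) after 1 h RT dye loading, used for %activity and AC50 from titration series. Cells: Jurkat NFAT-β-lactamase/M1 line, treated with compound plus 1 uM carbachol for 5 h, 37 °C.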

Test [5] is described as follows: Stat Signaling Pathway (AID 446; active means well fitted curve in either direction with a large enough effect, not every such curve was filed as active;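 further: ME-180 cervical cancer cells given 40 pM IL-6 alongside compound; SIE-controlled beta-lactamase reporter measured as 460/530 nm FRET emission ratio; on the % scale 0 is the no-effect control and ±100 the full control effect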). The settings on record: ME-180 (cervical carcinoma) SIE beta-lactamase reporter, IL-6 stimulated, 5 h; at 7.69 µM (top of the series) unless noted. The essentials:
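Emission at 460 and 530 nm (excitation 405 nm) reports SIE-controlled beta-lactamase in ME-180 cells. Cells received compound with 40 pM IL-6 for 5 hrs at 37 C; data scaled between 300 pM IL-6 and 125 nM JAK-inhibitor controls.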

Test [6] has as its target Glucocorticoid receptor (Homo sapiens) (UniProt P04150). As to the kind of experiment: GR-EFC Redistribution (AID 451; calls by dose curve; further: potency means the concentration at half of the fitted maximal effect). The settings on record: CHO-K1 GR-EFC translocation, beta-gal luminescence, 2 h. The essentials:
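Translocation of GR-ED fusion to nuclear EA restores b-gal, read by luminescence after 1 h room-temperature detection. Engineered CHO-K1 biosensor cells, 1,000/well, exposed 2 h at 37 C to titrations up to 46 uM final.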

Test [7] addresses Mitogen-activated protein kinase 10 (Mus musculus) (UniProt Q61831). As to the kind of experiment: JNK3 AlphaScreen Assay (AID 530; active means well fitted curve in either direction with a large enough effect, not every such curve was filed as active;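 further: kinase came from lysate of stimulated human HepG2 cells; signal reports phosphorylation of biotinylated GST-cJun 1-79 at Ser73 with 10 µM ATP; on the % scale 0 is the no-effect control and ±100 the full control effect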). The settings on record: JNK3 lysate, c-Jun phosphorylation; series mostly up to 57.1 µM. The essentials: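 Kinase buffer: 20 mM Tris-HCl pH 7.6, 10 mM MgCl2, 1 mM DTT, 0.1 mM Na3VO4, 0.01% Tween-20; ATP 10 uM. Substrate biotin-GST-cJun(1-79), enzyme from activated HepG2 lysates. Detection by Ser73 phospho-antibody AlphaScreen.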
A general note: In Alpha technology, singlet oxygen from a donor bead excites a nearby acceptor bead.

Test [8] has as its target Cytochrome P450 3A4 (Homo sapiens) (UniProt P08684). Put plainly: qHTS Assay for Activators of Cytochrome P450 3A4 (AID 885). Further: nearly all actives have a fitted effect of over 65% in size. The following applies: recombinant CYP3A4, Luciferin-PPXE luminescence, 60 min; series mostly up to 57.1 µM. The essentials: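 Activators are scored by enhanced luminescence from CYP3A4 conversion of luciferin-PPXE (25uM, equal to KM) to luciferin, after 60 min at RT with an NADPH-regenerating system.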
On the technique in general: Quantitative high-throughput screening tests each substance at several concentrations.

Test [9] has as its target Dual specificity protein kinase CLK4 (Homo sapiens) (UniProt Q9HAZ1). Put plainly: qHTS Assay for Inhibitors of CDC-like Kinase 4 (Kinase-Glo Assay) (AID 1770). Further: nearly all actives have a fitted effect of over 65% in size. Further: potency means the concentration at half of the fitted maximal effect. The settings on record: recombinant Clk4, Kinase-Glo ATP depletion luminescence; series mostly up to 66.7 µM. The essentials: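 Inhibition was judged from remaining ATP, measured by Ultra-Glo luciferase bioluminescence after Clk4 (25 nM) had acted on RS peptide at 1 uM ATP for 4.5 hours, room temperature.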

The target is the same in test [10]. As to the kind of experiment: qHTS Assay for Inhibitors of CDC-like Kinase 4 (ADP-Glo Assay) (AID 1771). Further: nearly all actives have a fitted effect of over 70% in size. Further: potency means the concentration at half of the fitted maximal effect. The settings on record: recombinant CLK4, ADP-Glo luminescence; series mostly up to 80 µM. The essentials: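 25 nM Clk4, 100 uM RS peptide, 1 uM ATP (final); 2 mM MgCl2, 0.5 mM EGTA, 2.5 mM DTT, 0.01% Triton X-100; 1 hr RT. ADP-Glo readout: ATP depletion 45 min, conversion/luciferase 30 min, luminescence.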

For test [11] the target is unchanged. Put plainly: qHTS Assay for Inhibitors of CDC-like Kinase 4 (ADP-FP Assay) (AID 1795). Further: nearly all actives have a fitted effect of over 60% in size. Further: potency means the concentration at half of the fitted maximal effect. The following applies: Transcreener ADP fluorescence polarization; series mostly up to 50 µM. The essentials: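 Inhibition of ADP formation by 6.25 nM Clk4 is measured using 1 uM ATP and 100 uM RS repeat peptide over one hour. Produced ADP displaces a fluorescent tracer from antibody, lowering polarization.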

For test [12], the target named is Ubiquitin carboxyl-terminal hydrolase 1 (Homo sapiens) (UniProt O94782). As to the kind of experiment: Inhibitors of USP1/UAF1: Pilot qHTS (AID 504865).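 Further: rhodamine fluorescence freed from ubiquitin-rhodamine substrate followed over time; top concentration of the series differs between compounds; on the % scale 0 is the no-effect control and ±100 the full control effect; nearly all actives have a fitted effect of over 35% in size.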 The settings on record: purified USP1/UAF1, Ub-rhodamine cleavage fluorescence; series mostly up to 54.9 µM. The essentials: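 Kinetic fluorescence assay: 1nM USP1/UAF1, 15 min compound preincubation, then 150nM Ub-Rho; 480/540 nm.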

Test [13] is described as follows: Primary qHTS for small molecule stabilizers of the endoplasmic reticulum resident proteome: Secreted ER Calcium Modulated Protein (SERCaMP) assay (AID 1508630). Further: on the % scale 0 is the no-effect control and ±100 the full control effect. The settings on record: SH-SY5Y GLuc-SERCaMP (Gaussia luciferase released on ER calcium loss) secretion, thapsigargin, luminescence; series mostly up to 38.4 µM. The essentials:
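The SH-SY5Y reporter protocol was run at 3 concentrations up to 38.3 uM (primary) or 11 concentrations (follow-up): 16 h compound, 100 nM thapsigargin for 4 h, then extracellular luciferase luminescence.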

The target in test [14] is Rap guanine nucleotide exchange factor 3 (Homo sapiens) (UniProt O95398). Put plainly: Confirmatory qHTS for agonist of cAMP-regulated guanine nucleotide exchange factor 3 (EPAC1) (AID 1645881).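 Further: EPAC1 catalysed release of BODIPY-GDP from Rap1B seen as fluorescence loss; 100% = effect of cAMP agonist control; nearly all actives have a fitted effect of over 75% in size.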 The settings on record: EPAC1 Rap1B BODIPY-GDP exchange fluorescence; series mostly up to 154 µM.
Test [15] addresses Rap guanine nucleotide exchange factor 4 (Homo sapiens) (UniProt Q8WZA2). Put plainly: Confirmatory qHTS for agonist of cAMP-regulated guanine nucleotide exchange factor 4 (EPAC2) (AID 1645884).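 Further: nucleotide exchange releases bodipy-GDP from Rap1 and this lowers its fluorescence; on the % scale 0 is the no-effect control and ±100 the full control effect; nearly all actives have a fitted effect of over 65% in size.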 The following applies: EPAC2 GEF activity, Rap1B-BODIPY-GDP fluorescence; series mostly up to 154 µM.
Test [16] deals with Glucocorticoid receptor (Homo sapiens) (UniProt P04150). As to the kind of experiment: GR-GFP Redistribution (AID 450;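 active means compounds whose dose series gives a full or clear partial fitted curve of increased nuclear translocation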; further: potency means the concentration at half of the fitted maximal effect). The following applies: U2OS GR-GFP nuclear translocation, laser cytometry, 2 h.
Test [17] has as its target 3',5'-cyclic-AMP phosphodiesterase 4B (Homo sapiens) (UniProt Q07343). As to the kind of experiment: qHTS Assay for Inhibitors of PDE-IV (AID 607; active means well fitted activation curve with a large enough effect in the main read-out, with a control signal flat, not every such curve was filed as active; further: % of control where 0% means no effect). The settings on record: HEK293 ACTOne CNG channel cells, membrane potential fluorescence; series mostly up to 22.9 µM. The essentials: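 The readout is membrane depolarisation from a cAMP-sensing CNG channel, detected with a potential dye at ex 535/em 590. Cells were HEK293-derived (endogenous PDE-IV) at 1000 cells/well, titrated up to 22.9 uM final.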

Test [18] has as its target Cytochrome P450 3A4 (Homo sapiens) (UniProt P08684). As to the kind of experiment: qHTS Assay for Inhibitors and Substrates of Cytochrome P450 3A4 (AID 884). Further: potency means the concentration at half of the fitted maximal effect; nearly all actives have a fitted effect of over 50% in size. The following applies: recombinant CYP3A4, Luciferin-PPXE luminescence; series mostly up to 57.1 µM. The essentials:
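Luminescent readout of luciferin produced by CYP3A4 (20 nM) dealkylation of Luciferin-PPXE, 25 uM (its KM). NADPH-driven reaction ran 60 min at RT after 10 min compound preincubation; data scaled to 57 uM ketoconazole as 100% inhibition.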

Chain of Lysosomal acid glucosylceramidase (Homo sapiens) (P04062 whole entry, looked up): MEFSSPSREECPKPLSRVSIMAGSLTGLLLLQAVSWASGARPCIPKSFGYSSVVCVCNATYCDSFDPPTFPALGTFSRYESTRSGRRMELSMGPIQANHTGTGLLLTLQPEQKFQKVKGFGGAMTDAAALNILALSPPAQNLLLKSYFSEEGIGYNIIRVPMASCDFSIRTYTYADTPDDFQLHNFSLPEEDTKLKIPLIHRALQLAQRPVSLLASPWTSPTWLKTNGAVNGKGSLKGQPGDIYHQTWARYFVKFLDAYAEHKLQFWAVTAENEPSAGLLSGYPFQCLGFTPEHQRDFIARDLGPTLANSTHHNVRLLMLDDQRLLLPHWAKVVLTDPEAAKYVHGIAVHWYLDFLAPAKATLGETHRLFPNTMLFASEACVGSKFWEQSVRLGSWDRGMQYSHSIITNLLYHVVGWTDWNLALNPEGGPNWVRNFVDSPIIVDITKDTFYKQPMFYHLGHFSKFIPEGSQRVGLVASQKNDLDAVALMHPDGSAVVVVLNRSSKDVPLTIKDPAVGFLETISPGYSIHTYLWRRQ
Chain of Dual specificity protein kinase CLK4 (Homo sapiens) (Q9HAZ1 whole entry, looked up): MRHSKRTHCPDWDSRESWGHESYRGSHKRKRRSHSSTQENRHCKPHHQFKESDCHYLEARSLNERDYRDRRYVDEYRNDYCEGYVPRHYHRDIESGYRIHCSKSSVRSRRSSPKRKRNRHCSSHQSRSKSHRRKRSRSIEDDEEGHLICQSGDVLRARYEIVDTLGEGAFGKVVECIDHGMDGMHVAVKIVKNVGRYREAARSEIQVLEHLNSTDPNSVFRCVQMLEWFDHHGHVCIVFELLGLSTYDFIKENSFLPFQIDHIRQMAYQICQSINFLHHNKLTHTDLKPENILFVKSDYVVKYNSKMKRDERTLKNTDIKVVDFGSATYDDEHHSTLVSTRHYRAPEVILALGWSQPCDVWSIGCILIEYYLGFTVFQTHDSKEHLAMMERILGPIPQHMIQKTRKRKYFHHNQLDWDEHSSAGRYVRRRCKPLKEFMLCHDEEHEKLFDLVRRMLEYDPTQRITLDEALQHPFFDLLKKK
Chain of Ubiquitin carboxyl-terminal hydrolase 1 (Homo sapiens) (O94782 whole entry, looked up): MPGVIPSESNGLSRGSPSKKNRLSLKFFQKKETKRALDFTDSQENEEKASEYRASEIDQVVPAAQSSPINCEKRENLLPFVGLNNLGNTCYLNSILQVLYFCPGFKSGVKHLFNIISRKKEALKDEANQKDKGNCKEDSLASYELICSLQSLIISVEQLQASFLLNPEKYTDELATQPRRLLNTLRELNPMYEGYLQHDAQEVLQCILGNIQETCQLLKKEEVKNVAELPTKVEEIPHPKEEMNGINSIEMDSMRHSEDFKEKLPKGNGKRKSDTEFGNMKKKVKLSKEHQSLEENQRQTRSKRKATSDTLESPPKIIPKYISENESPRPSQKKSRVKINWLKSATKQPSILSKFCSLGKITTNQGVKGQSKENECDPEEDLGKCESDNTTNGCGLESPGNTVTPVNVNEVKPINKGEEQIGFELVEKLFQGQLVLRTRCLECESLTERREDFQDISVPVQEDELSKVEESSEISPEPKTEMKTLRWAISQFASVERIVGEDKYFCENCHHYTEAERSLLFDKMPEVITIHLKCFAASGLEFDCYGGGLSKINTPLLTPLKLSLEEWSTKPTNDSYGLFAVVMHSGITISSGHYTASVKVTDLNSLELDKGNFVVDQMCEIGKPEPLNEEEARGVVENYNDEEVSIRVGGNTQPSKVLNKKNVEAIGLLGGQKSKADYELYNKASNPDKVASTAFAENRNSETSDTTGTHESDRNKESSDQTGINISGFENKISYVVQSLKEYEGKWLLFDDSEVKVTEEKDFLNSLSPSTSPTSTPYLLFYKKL
Chain of Glucocorticoid receptor (Homo sapiens) (P04150 whole entry, looked up, the tested form may be a part): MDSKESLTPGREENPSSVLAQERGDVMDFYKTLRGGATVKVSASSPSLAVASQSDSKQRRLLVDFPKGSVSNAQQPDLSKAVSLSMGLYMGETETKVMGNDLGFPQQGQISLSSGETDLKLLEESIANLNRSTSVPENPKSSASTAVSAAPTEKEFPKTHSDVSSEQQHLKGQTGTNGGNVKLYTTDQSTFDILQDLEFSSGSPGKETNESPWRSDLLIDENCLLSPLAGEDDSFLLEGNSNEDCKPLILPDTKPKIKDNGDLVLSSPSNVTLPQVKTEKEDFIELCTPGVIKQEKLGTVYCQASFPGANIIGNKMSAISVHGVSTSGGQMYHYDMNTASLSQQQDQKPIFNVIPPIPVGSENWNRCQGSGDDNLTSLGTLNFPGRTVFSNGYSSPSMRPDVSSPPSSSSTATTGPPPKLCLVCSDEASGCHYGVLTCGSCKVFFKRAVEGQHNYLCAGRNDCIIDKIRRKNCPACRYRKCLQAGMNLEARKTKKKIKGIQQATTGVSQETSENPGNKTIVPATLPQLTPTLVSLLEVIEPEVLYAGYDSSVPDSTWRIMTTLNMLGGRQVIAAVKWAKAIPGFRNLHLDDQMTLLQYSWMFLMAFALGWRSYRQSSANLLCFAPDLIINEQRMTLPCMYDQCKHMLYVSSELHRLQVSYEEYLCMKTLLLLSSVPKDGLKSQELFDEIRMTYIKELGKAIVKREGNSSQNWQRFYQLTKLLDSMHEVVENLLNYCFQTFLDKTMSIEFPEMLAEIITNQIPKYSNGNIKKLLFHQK
Chain of Cytochrome P450 3A4 (Homo sapiens) (P08684 whole entry, looked up): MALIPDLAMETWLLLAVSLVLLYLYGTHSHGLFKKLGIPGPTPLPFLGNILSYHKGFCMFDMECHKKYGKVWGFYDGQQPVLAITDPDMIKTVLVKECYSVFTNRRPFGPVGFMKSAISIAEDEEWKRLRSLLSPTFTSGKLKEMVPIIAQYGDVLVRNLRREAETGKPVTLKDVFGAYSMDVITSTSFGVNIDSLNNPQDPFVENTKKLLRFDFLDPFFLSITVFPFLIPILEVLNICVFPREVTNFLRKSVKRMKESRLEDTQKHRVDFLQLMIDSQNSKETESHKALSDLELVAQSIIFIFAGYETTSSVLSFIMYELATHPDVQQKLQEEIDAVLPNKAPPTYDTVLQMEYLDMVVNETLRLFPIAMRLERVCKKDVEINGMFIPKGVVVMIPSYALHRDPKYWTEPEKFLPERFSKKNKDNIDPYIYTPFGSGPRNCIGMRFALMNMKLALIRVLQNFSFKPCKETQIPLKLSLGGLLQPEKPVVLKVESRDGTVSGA
Chain of 3',5'-cyclic-AMP phosphodiesterase 4B (Homo sapiens) (Q07343 whole entry, looked up): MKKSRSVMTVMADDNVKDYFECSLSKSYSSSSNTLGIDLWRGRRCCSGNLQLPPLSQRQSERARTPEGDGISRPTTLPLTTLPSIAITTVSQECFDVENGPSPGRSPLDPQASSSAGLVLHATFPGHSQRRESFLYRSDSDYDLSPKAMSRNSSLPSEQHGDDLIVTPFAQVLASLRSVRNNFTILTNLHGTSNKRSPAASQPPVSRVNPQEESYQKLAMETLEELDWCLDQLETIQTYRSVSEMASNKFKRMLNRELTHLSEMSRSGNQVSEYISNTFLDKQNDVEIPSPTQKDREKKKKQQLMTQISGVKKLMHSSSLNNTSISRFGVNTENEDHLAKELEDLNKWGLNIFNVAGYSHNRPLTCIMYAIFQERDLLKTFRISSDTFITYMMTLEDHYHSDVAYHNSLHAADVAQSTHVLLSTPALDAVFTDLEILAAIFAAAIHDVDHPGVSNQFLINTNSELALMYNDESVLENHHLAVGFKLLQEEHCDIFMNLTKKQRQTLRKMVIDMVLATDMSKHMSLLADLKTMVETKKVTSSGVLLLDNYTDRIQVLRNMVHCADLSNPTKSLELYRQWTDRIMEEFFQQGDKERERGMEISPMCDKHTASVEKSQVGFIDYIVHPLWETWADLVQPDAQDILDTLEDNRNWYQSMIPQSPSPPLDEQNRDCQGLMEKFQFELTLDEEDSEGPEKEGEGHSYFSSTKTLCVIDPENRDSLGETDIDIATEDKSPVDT
Chain of Cytochrome P450 1A2 (Homo sapiens) (P05177 whole entry, looked up): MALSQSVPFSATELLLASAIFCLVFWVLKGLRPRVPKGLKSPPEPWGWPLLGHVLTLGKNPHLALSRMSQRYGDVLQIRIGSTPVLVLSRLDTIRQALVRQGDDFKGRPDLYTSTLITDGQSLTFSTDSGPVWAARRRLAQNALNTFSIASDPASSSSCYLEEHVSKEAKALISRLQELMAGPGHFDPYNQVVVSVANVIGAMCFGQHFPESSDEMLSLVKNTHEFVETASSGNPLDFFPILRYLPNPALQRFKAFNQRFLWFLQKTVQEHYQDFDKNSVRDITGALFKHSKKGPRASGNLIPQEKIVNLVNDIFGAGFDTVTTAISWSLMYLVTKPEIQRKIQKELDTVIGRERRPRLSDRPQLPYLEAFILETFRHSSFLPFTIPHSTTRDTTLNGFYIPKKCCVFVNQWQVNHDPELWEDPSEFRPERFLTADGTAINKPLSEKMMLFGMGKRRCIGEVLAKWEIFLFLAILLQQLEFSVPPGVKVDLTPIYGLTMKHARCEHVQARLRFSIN

In the case of `COc1ccccc1CNc1nc(-c2cccnc2)nc2ccccc12`, the Potency in test [1] is above 11.4 µM; in [3], 1 µM (active); in [6], above 46 µM; in test [9] it was 12.6 µM (active); in test [10], 10 µM (active); in [11], 4.47 µM (active). The activity change, negative = inhibition in [2] was -17.9%; in test [4], -5.69%. In [5], the activity, negative = inhibition is -25.3%. Further, the Potency entry in test [7], in [8], in test [12], in [14] and in test [15] was “inactive” throughout. Moreover, the result in test [13] was inactive.

Turning to `COCCn1c(=O)cnc2cnc(Oc3cccc(Cl)c3)nc21`, the Potency in [1] is above 11.4 µM; in test [3], 3.16 µM (active); in test [16], above 9.22 µM; in test [6] it was above 46 µM. For the same compound, the activity change, negative = inhibition is 1.86% in test [2] and 2.09% in test [4]. Further, the activity, negative = inhibition in test [5] was -13.2%. Further, the Potency result in [7], in test [17], in [8], in [9], in test [10] and in test [11] was “inactive” each time. The Potency entry in test [12] was “inactive”. For the same compound, the outcome in test [13] was inactive.

`Cc1nc2cnc(Oc3ccccc3)nc2n(C2CC2)c1=O`: the Potency in test [1] was above 11.4 µM; in [3] it was 10 µM (active); in test [16] it was above 9.22 µM; in test [6] it was above 46 µM. Besides, the activity change, negative = inhibition is -5.18% in test [2] and -1.18% in test [4]. The activity, negative = inhibition in test [5] was -14.1%. The Potency result in [7], in test [17], in test [8], in [9], in test [10] and in test [11] was “inactive” each time. In addition, the Potency result in test [12] was “inactive”. In [13], the result was inactive.

`CNc1ncncc1-c1ccccc1C`: the Potency in test [1] was above 11.4 µM; in [3], 12.6 µM (active); in test [16] it was above 46 µM; in test [6], above 46 µM; in test [18], 0.631 µM (active). In addition, the figures for the activity change, negative = inhibition in test [2] and in [4] were 7.16% and 9.64%, respectively. In addition, in test [5], the activity, negative = inhibition is 2.49%. In addition, the Potency result in [7], in test [17], in test [8], in test [9], in [10] and in test [11] was “inactive” each time. Also, the Potency entry in [12] was “inactive”. Moreover, the outcome in test [13] was inactive.

For the compound `COCCn1c(=O)c(-c2cccc(Cl)c2)nc2cncnc21`, the Potency in [1] is above 11.4 µM; in test [3] it was 0.631 µM (active); in test [16] it was above 9.22 µM; in test [6], above 46 µM. The activity change, negative = inhibition in test [2] is -9.58%; in test [4] it was 12.1%. In addition, in [5], the activity, negative = inhibition was -4.06%. In addition, the Potency entry in test [7], in test [17], in [8], in test [9], in test [10] and in [11] was “inactive” each time. In addition, the Potency entry in test [12] was “inactive”. Besides, in [13], the result was inactive.

With `CN1CCN(c2ncncc2-c2cccnc2)CC1`, the Potency in test [1] was above 11.4 µM; in test [3] it was 25.1 µM (active); in test [16], above 46 µM; in test [6], above 46 µM. Further, the activity change, negative = inhibition in test [2] was 2.82%; in test [4], -6.42%. The activity, negative = inhibition in [5] is -20.2%. In addition, the Potency entry in test [7], in [17], in [8], in test [9], in [10] and in test [11] was “inactive” throughout. For the same compound, in [12], the Potency result is “inactive”. For the same compound, the result in [13] was inactive.
